# Assay results from PubChem BioAssay AID1159580 (chemical genetic matrix, 2015).
# The whole screen tested about 5,500 compounds, of which about 2,000 (36%) were called active. Another 18% or so got no clear call; they are omitted. Some of the results follow. Unmarked numbers belong to inactive results. Cut-off read from the data, not from the text of the source: active = normalized growth mostly below about 0.91 (no sharp cut-off); inconclusive = no clear call, values can overlap the other calls; inactive = mostly above about 0.92.
# Assay: chemical genetic growth profiling, strain panel (AID 1159580);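 note: tested at 20 µM; growth read once vehicle control cultures reached saturation at 30 °C; 1 = growth at the plate median or of vehicle wells; lower values mean less growth of the strain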
# Details: S. cerevisiae deletion strains, growth OD
# [1] = locus YAR019C, strain CDC15, active compounds read low
# [2] = locus YBL105C, strain PKC1, active compounds read low
# [3] = locus YBR135W, strain CKS1, active compounds read low
# [4] = locus YBR136W, strain MEC1, active compounds read low
# [5] = locus YBR160W, strain CDC28, active compounds read low
# [6] = locus YDL017W, strain CDC7, active compounds read low
# [7] = locus YDL028C, strain MPS1, active compounds read low
# [8] = locus YDL101C, strain DUN1, active compounds read low
# [9] = locus YDL108W, strain KIN28, active compounds read low
# [10] = locus YDL132W, strain cdc53, active compounds read low
# [11] = locus YDL214C, strain PRR2, active compounds read low
# [12] = locus YDR052C, strain DBF4, active compounds read low
# [13] = locus YDR054C, strain cdc34, active compounds read low
# [14] = locus YDR226W, strain ADK1, active compounds read low
# [15] = locus YDR477W, strain SNF1, active compounds read low
# [16] = locus YER123W, strain YCK3, active compounds read low
# [17] = locus YER133W, strain GLC7, active compounds read low
# [18] = locus YFL009W, strain cdc4, active compounds read low
# [19] = locus YFL029C, strain CAK1, active compounds read low
# [20] = locus YFR003C, strain YPI1, active compounds read low
# [21] = locus YFR019W, strain FAB1, active compounds read low
# [22] = locus YFR028C, strain CDC14, active compounds read low
# [23] = locus YGR040W, strain KSS1, active compounds read low
# [24] = locus YGR052W, strain FMP48, active compounds read low
# [25] = locus YGR092W, strain DBF2, active compounds read low
# [26] = locus YHR030C, strain SLT2, active compounds read low
# [27] = locus YHR079C, strain IRE1, active compounds read low
# [28] = locus YHR082C, strain KSP1, active compounds read low
# [29] = locus YHR205W, strain SCH9, active compounds read low
# [30] = locus YIL147C, strain SLN1, active compounds read low
# [31] = locus YJL095W, strain BCK1, active compounds read low
# [32] = locus YJL128C, strain PBS2, active compounds read low
# [33] = locus YJL157C, strain FAR1, active compounds read low
# [34] = locus YJR016C, strain ILV3, active compounds read low
# [35] = locus YJR066W, strain TOR1 (second series), active compounds read low
# [36] = locus YJR066W, strain TOR1, active compounds read low
# [37] = locus YKL048C, strain ELM1, active compounds read low
# [38] = locus YKL067W, strain YNK1, active compounds read low
# [39] = locus YKL101W, strain HSL1, active compounds read low
# [40] = locus YKL193C, strain SDS22, active compounds read low
# [41] = locus YKL203C, strain TOR2, active compounds read low
# [42] = locus YLR113W, strain HOG1, active compounds read low
# [43] = locus YLR133W, strain CKI1, active compounds read low
# [44] = locus YLR403W, strain SFP1, active compounds read low
# [45] = locus YML070W, strain DAK1, active compounds read low
# [46] = locus YMR001C, strain CDC5, active compounds read low
# [47] = locus YMR205C, strain PFK2 (second series), active compounds read low
# [48] = locus YMR277W, strain FCP1, active compounds read low
# [49] = locus YNL006W, strain LST8, active compounds read low
# [50] = locus YNL020C, strain ARK1, active compounds read low
# [51] = locus YNL161W, strain CBK1, active compounds read low
# [52] = locus YNL183C, strain NPR1, active compounds read low
# [53] = locus YNL207W, strain RIO2, active compounds read low
# [54] = locus YNL222W, strain SSU72, active compounds read low
# [55] = locus YNL307C, strain MCK1 (second series), active compounds read low
# [56] = locus YOL078W, strain AVO1, active compounds read low
# [57] = locus YOL136C, strain PFK27, active compounds read low
# [58] = locus YOR061W, strain CKA2, active compounds read low
# [59] = locus YOR119C, strain RIO1, active compounds read low
# [60] = locus YOR231W, strain MKK1, active compounds read low
# [61] = locus YOR329C, strain SCD5, active compounds read low
# [62] = locus YPL031C, strain PHO85, active compounds read low
# [63] = locus YPL153C, strain RAD53, active compounds read low
# [64] = locus YPL204W, strain HRR25, active compounds read low
# [65] = locus YPL209C, strain IPL1, active compounds read low
# [66] = locus YPL256C, strain CLN2, active compounds read low
# [67] = locus YPR025C, strain CCL1, active compounds read low
# [68] = locus YPR106W, strain ISR1, active compounds read low
# [69] = locus YPR111W, strain DBF20, active compounds read low
# [70] = strain NNK1, active compounds read low
# [71] = strain TSCII, active compounds read low
structure (smiles),measurement,setting,value
Clc1ccccc1-c1csc(-c2ccncc2)n1,normalized growth,[1],0.962
same,normalized growth,[2],0.966
same,normalized growth,[3],0.964
same,normalized growth,[4],0.968
same,normalized growth,[5],0.962
same,normalized growth,[6],0.964
same,normalized growth,[7],0.966
same,normalized growth,[8],0.963
same,normalized growth,[9],0.965
same,normalized growth,[10],0.966
same,normalized growth,[11],0.971
same,normalized growth,[12],0.977
same,normalized growth,[13],0.922
same,normalized growth,[14],0.966
same,normalized growth,[15],0.937
same,normalized growth,[16],0.895
same,normalized growth,[17],0.945
same,normalized growth,[18],0.942
same,normalized growth,[19],0.964
same,normalized growth,[20],0.964
same,normalized growth,[21],0.961
same,normalized growth,[22],0.96
same,normalized growth,[23],0.951
same,normalized growth,[24],1.02
same,normalized growth,[25],0.85
same,normalized growth,[26],0.946
same,normalized growth,[27],0.923
same,normalized growth,[28],1.12
same,normalized growth,[29],1.03
same,normalized growth,[30],0.962
same,normalized growth,[31],0.829
same,normalized growth,[32],0.933
same,normalized growth,[33],0.93
same,normalized growth,[34],0.964
same,normalized growth,[35],0.94
same,normalized growth,[36],1.02
same,normalized growth,[37],0.99
same,normalized growth,[38],0.974
same,normalized growth,[39],0.987
same,normalized growth,[40],0.949
same,normalized growth,[41],0.992
same,normalized growth,[42],0.969
same,normalized growth,[43],0.979
same,normalized growth,[44],0.927
same,normalized growth,[45],0.977
same,normalized growth,[46],0.963
same,normalized growth,[47],0.972
same,normalized growth,[48],0.963
same,normalized growth,[49],0.97
same,normalized growth,[50],0.965
same,normalized growth,[51],0.96
same,normalized growth,[52],1.07
same,normalized growth,[53],0.962
same,normalized growth,[54],0.965
same,normalized growth,[55],0.971
same,normalized growth,[56],0.957
same,normalized growth,[57],0.97
same,normalized growth,[58],0.99
same,normalized growth,[59],0.981
same,normalized growth,[60],0.988
same,normalized growth,[61],0.964
same,normalized growth,[62],0.918
same,normalized growth,[63],0.925
same,normalized growth,[64],0.93
same,normalized growth,[65],0.965
same,normalized growth,[66],1.03
same,normalized growth,[67],0.968
same,normalized growth,[68],0.965
same,normalized growth,[69],0.97
same,normalized growth,[70],0.97
same,normalized growth,[71],0.951
Clc1ccccc1-c1csc(-c2cccnc2)n1,normalized growth,[1],0.893
same,normalized growth,[2],0.934
same,normalized growth,[3],0.924
same,normalized growth,[4],0.929
same,normalized growth,[5],0.923
same,normalized growth,[6],0.928
same,normalized growth,[7],0.923
same,normalized growth,[8],0.913 (active)
same,normalized growth,[9],0.924
same,normalized growth,[10],0.932
same,normalized growth,[11],0.822
same,normalized growth,[12],0.917
same,normalized growth,[13],0.848 (active)
same,normalized growth,[14],0.931
same,normalized growth,[15],0.649 (active)
same,normalized growth,[16],0.673
same,normalized growth,[17],0.565 (active)
same,normalized growth,[18],0.932
same,normalized growth,[19],0.889
same,normalized growth,[20],0.93
same,normalized growth,[21],0.783
same,normalized growth,[22],0.939
same,normalized growth,[23],0.647 (active)
same,normalized growth,[24],0.769
same,normalized growth,[25],0.541
same,normalized growth,[26],0.591 (active)
same,normalized growth,[27],0.636
same,normalized growth,[28],0.894
same,normalized growth,[29],0.758
same,normalized growth,[30],0.922
same,normalized growth,[31],0.247 (active)
same,normalized growth,[32],0.926
same,normalized growth,[33],0.773
same,normalized growth,[34],0.902
same,normalized growth,[35],0.686
same,normalized growth,[36],0.67
same,normalized growth,[37],0.968
same,normalized growth,[38],0.866
same,normalized growth,[39],0.9
same,normalized growth,[40],0.88 (active)
same,normalized growth,[41],0.572 (active)
same,normalized growth,[42],0.694 (active)
same,normalized growth,[43],0.842
same,normalized growth,[44],0.662
same,normalized growth,[45],0.787
same,normalized growth,[46],0.913
same,normalized growth,[47],0.864
same,normalized growth,[48],0.869 (active)
same,normalized growth,[49],0.913
same,normalized growth,[50],0.838
same,normalized growth,[51],0.919
same,normalized growth,[52],0.829
same,normalized growth,[53],0.86 (active)
same,normalized growth,[54],0.916
same,normalized growth,[55],0.82
same,normalized growth,[56],0.89
same,normalized growth,[57],0.819
same,normalized growth,[58],0.896
same,normalized growth,[59],0.609 (active)
same,normalized growth,[60],0.756
same,normalized growth,[61],0.902 (active)
same,normalized growth,[62],0.566 (active)
same,normalized growth,[63],0.563 (active)
same,normalized growth,[64],0.553 (active)
same,normalized growth,[65],0.909
same,normalized growth,[66],0.774 (active)
same,normalized growth,[67],0.915
same,normalized growth,[68],0.932
same,normalized growth,[69],0.938
same,normalized growth,[70],0.932
same,normalized growth,[71],0.874 (active)
Brc1ccc(-c2csc(-c3cccnc3)n2)cc1,normalized growth,[1],0.879 (active)
same,normalized growth,[2],0.921
same,normalized growth,[3],0.898
same,normalized growth,[4],0.913
same,normalized growth,[5],0.904
same,normalized growth,[6],0.906
same,normalized growth,[7],0.916
same,normalized growth,[8],0.887 (active)
same,normalized growth,[9],0.904
same,normalized growth,[10],0.854 (active)
same,normalized growth,[11],0.741
same,normalized growth,[12],0.894 (active)
same,normalized growth,[13],0.847 (active)
same,normalized growth,[14],0.884 (active)
same,normalized growth,[15],0.624 (active)
same,normalized growth,[16],0.606 (active)
same,normalized growth,[17],0.561 (active)
same,normalized growth,[18],0.867 (active)
same,normalized growth,[19],0.872 (active)
same,normalized growth,[20],0.904
same,normalized growth,[21],0.677 (active)
same,normalized growth,[22],0.875 (active)
same,normalized growth,[23],0.59 (active)
same,normalized growth,[24],0.704
same,normalized growth,[25],0.456 (active)
same,normalized growth,[26],0.519 (active)
same,normalized growth,[27],0.637
same,normalized growth,[28],0.695
same,normalized growth,[29],0.643
same,normalized growth,[30],0.899
same,normalized growth,[31],0.305 (active)
same,normalized growth,[32],0.951
same,normalized growth,[33],0.735
same,normalized growth,[34],0.878 (active)
same,normalized growth,[35],0.603 (active)
same,normalized growth,[36],0.545
same,normalized growth,[37],0.835
same,normalized growth,[38],0.733 (active)
same,normalized growth,[39],0.784
same,normalized growth,[40],0.864 (active)
same,normalized growth,[41],0.506 (active)
same,normalized growth,[42],0.655 (active)
same,normalized growth,[43],0.767
same,normalized growth,[44],0.563 (active)
same,normalized growth,[45],0.704
same,normalized growth,[46],0.88 (active)
same,normalized growth,[47],0.719 (active)
same,normalized growth,[48],0.873 (active)
same,normalized growth,[49],0.894 (active)
same,normalized growth,[50],0.751
same,normalized growth,[51],0.893 (active)
same,normalized growth,[52],0.55 (active)
same,normalized growth,[53],0.846 (active)
same,normalized growth,[54],0.902
same,normalized growth,[55],0.702
same,normalized growth,[56],0.866 (active)
same,normalized growth,[57],0.709
same,normalized growth,[58],0.792
same,normalized growth,[59],0.54 (active)
same,normalized growth,[60],0.647
same,normalized growth,[61],0.883 (active)
same,normalized growth,[62],0.533 (active)
same,normalized growth,[63],0.449 (active)
same,normalized growth,[64],0.46 (active)
same,normalized growth,[65],0.893 (active)
same,normalized growth,[66],0.679 (active)
same,normalized growth,[67],0.894 (active)
same,normalized growth,[68],0.903
same,normalized growth,[69],0.918
same,normalized growth,[70],0.871 (active)
same,normalized growth,[71],0.86 (active)
